Source: PubChem BioAssay (Tox21)
Inconclusive results are not listed. A call without a number means that no potency is given here. A number with no mark means an inactive call. The source made the active and inactive calls. Calls follow the shape of the dose curve; as a rule, active = well fitted activation curve with a large enough effect in the signal ratio in the repeat runs (not every such curve was filed as active); inconclusive = weak or mixed curves, or effect the other way; inactive = no such curve, though single readings can be large or run the other way; the % refers to the signal ratio.

Each compound was assayed against Glucocorticoid receptor (Homo sapiens) (UniProt P04150) (assay: qHTS assay to identify small molecule agonists of the glucocorticoid receptor (GR) signaling pathway (AID 720691)). Settings: GR-bla HeLa, beta-lactamase reporter ratio, 18 h; series mostly up to 62.4 µM.
Source text: U.S. Tox21 Program National Center for Advancing Translational Sciences [NCATS] NIH Chemical Genomics Center [NCGC] U.S. Environmental Protection Agency [EPA] National Institutes of Environmental Health Sciences [NIEHS] National Toxicology Program [NTP] U.S. Food and Drug Administration [FDA] Tox21 Assay Overview: The Glucocorticoid receptor (GR) is one of the members of the nuclear receptor family of ligand-dependent transcription factors. GR plays a critical role in carbohydrate, protein and lipid metabolisms and programmed cell death. CellSensor GR-bla HeLa cell line (Invitrogen) contains a beta-lactamase reporter gene under the control of the glucocorticoid response element stably integrated into HeLa cells, a cervical cancer cell line that expresses glucocorticoid receptor. The activation of the reporter gene under culture conditions can be detected by fluorescence intensity. This cell line has been used to screen the Tox21 10K compound library and to identify the compounds that activate the GR signaling.
Tox21 Assay Protocol Summary: The GR-bla HeLa cells were dispensed at 1500 cells/6 ul/well in 1536-well black wall/clear bottom plates using a Multidrop Combi (ThermoFisher Scientific, Waltham, MA) dispenser. After the assay plates were incubated at a 37 C/5% CO2 incubator for 4 hours, 23 nL of compounds dissolved in DMSO, positive controls or DMSO only was transferred to the assay plate by a pintool station (Kalypsys, San Diego, CA). The plates were incubated at 37 C for 18 hours. After 1 uL of LiveBLAzerTM B/G FRET substrate was added using a Flying Reagent Dispenser (Aurora Discovery, San Diego, CA), the plates were incubated at room temperature for 2 hours, and fluorescence intensity was measured by an Envision plate reader (PerkinElmer, Shelton, CT).
Potency is read from the fitted curve at half-maximal effect.

Glucocorticoid receptor (Homo sapiens), sequence (P04150 whole entry, looked up): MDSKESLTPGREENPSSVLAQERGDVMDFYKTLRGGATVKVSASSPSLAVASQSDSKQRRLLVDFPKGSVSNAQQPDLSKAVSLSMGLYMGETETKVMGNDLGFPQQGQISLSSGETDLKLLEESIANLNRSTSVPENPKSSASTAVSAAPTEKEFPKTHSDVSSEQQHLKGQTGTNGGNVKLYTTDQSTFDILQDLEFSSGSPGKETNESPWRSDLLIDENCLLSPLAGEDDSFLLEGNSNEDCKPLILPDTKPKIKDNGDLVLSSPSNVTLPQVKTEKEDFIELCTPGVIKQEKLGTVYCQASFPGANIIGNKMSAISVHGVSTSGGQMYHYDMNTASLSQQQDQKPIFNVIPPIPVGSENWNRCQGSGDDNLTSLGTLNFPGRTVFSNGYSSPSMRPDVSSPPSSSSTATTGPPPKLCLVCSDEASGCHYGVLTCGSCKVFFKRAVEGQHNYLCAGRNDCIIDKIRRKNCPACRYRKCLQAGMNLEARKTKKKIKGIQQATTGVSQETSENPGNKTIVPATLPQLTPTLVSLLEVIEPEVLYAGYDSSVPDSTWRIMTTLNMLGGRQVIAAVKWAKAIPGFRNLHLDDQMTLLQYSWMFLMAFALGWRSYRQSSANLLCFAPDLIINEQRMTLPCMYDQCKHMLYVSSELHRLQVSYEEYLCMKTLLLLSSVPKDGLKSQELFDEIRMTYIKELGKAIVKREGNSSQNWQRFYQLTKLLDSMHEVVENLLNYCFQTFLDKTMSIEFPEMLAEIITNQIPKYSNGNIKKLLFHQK

Row | Compound | Potency | activation
1 | CC(Cc1ccccc1)NCCn1cnc2c1c(=O)n(C)c(=O)n2C (stereo not given) | inactive | 
2 | COP(=O)(O)OC | inactive | 
3 | CCN(CCO)CCn1c(Cc2ccccc2)nc2c1c(=O)n(C)c(=O)n2C | inactive | 
4 | CCCC[N+](=O)[O-] | inactive | 
5 | CCN[C@@H](C)Cc1cccc(C(F)(F)F)c1 | inactive | 
6 | CCCCS(=O)(=O)Cl | inactive | 
7 | Oc1ccc(Cc2ccc(O)cc2)cc1 | inactive | 
8 | CC[C@H](N)c1ccccc1 | inactive | 
9 | Cc1ccc(Cl)c(O)c1 | inactive | 
10 | O=C(O)c1c(Cl)ccc2cc(Cl)cnc12 | inactive | 
11 | CCc1cc(OC)c(C[C@H](C)N)cc1OC | inactive | 
12 | CCC1(c2cccc(O)c2)CCCCN(C)C1 (stereo not given) | inactive | 
13 | CC(C)(O)C(Cl)(Cl)Cl | inactive | 
14 | [O-][Br+2]([O-])O | inactive | 
15 | ClCC1CO1 (stereo not given) | inactive | 
16 | S=C=S | inactive | 
17 | CC[C@@H](CO)NC(=O)[C@@H]1C=C2c3cccc4[nH]cc(c34)C[C@H]2N(C)C1 | inactive | 
18 | O=C/C=C/c1ccco1 | inactive | 
19 | CCCCCCCCBr | inactive | 
20 | C=C(Cl)CCl | inactive | 

Row | Compound | Potency | activation
21 | CCOC(=O)c1ncn2c1CN(C)C(=O)c1c(I)cccc1-2 | inactive | 
22 | Brc1c(Br)c(Br)c(Br)c(Br)c1Br |  | 0.883% [at 6.9 µM]
23 | Cc1ccc(-c2nc3ccc(C)cn3c2CC(=O)N(C)C)cc1 | 23.9 µM (active) | 
24 | CCSC(=O)Cl | inactive | 
25 | O=C(Cl)C(Cl)Cl | inactive | 
26 | C=CCCC#N | inactive | 
27 | COc1ccc(CN2CCNCC2)c(OC)c1OC | inactive | 
28 | Cn1c(CCCC(=O)O)nc2cc(N(CCCl)CCCl)ccc21 | inactive | 
29 | C[C@H](N)C(=O)c1ccccc1 | inactive | 
30 | C#CCOC(=O)/C=C(C)/C=C/CC(C)CCCC(C)C (stereo not given) | inactive | 
31 | CN1COCN(Cc2cnc(Cl)s2)/C1=N\[N+](=O)[O-] | inactive | 
32 | CCNc1nc(NCC)nc(SC)n1 | inactive | 
33 | C=C1CC[C@@]2(O)[C@H]3Cc4ccc(O)c5c4[C@@]2(CCN3CC2CC2)[C@H]1O5 | inactive | 
34 | CCCC(C)C1(CC)C(=O)N=C(S)NC1=O (stereo not given) | inactive | 
35 | COC(=O)c1ccccc1CS(=O)(=O)NC(=O)Nc1nc(OC)cc(OC)n1 | inactive | 
36 | CC(=O)CN(CC(C)=O)N=O | inactive | 
37 | CCOC(=O)CCl | inactive | 
38 | BrCC1CO1 (stereo not given) | inactive | 
39 | O=C(Cl)OCc1ccccc1 | inactive | 
40 | CCCC(C)(COC(N)=O)COC(N)=O | inactive | 
